Measurements taken from PubChem BioAssay AID1159580 (chemical genetic matrix, 2015).
“And” between values parts separate entries of the source, which are not always exact repeats. Identical values can stand only once. The campaign covered roughly 5,500 compounds. About 2,000 (36%) were called active. About 18% were inconclusive and are not listed. Rule as the data show it: active = normalized growth mostly below about 0.91 (no sharp cut-off); inconclusive = no clear call, values can overlap the other calls; inactive = mostly above about 0.92. The list shows a part of the results.

Assay: chemical genetic growth profiling, strain panel (AID 1159580);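 also: tested at 20 µM; growth read once vehicle control cultures reached saturation at 30 °C; 1 = growth at the plate median or of vehicle wells; lower values mean less growth of the strain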
Details: S. cerevisiae deletion strains, growth OD

Measured: normalized growth

CC1(C)S[C@@H]2[C@H](NC(=O)Cc3ccccc3)C(=O)N2[C@H]1C(=O)O
inactive: locus YAL021C, strain ccr4, stronger effect = lower value 1.03 | locus YAL026C, strain drs2, stronger effect = lower value 1.04 | locus YAL030W, strain snc1, stronger effect = lower value 1.03 | locus YBL061C, strain skt5, stronger effect = lower value 1.04 | locus YBR009C, strain hhf1, stronger effect = lower value 1.03 | locus YBR021W, strain FUR4, stronger effect = lower value 1.01 | locus YBR023C, strain chs3, stronger effect = lower value 1.04 | locus YBR171W, strain sec66, stronger effect = lower value 1.04 | locus YBR229C, strain ROT2, stronger effect = lower value 1 | locus YBR231C, strain swc5, stronger effect = lower value 1.02 | locus YBR279W, strain paf1, stronger effect = lower value 1.02 | locus YCL011C, strain gbp2, stronger effect = lower value 1.04 | locus YCL016C, strain dcc1, stronger effect = lower value 1.03 | locus YCL029C, strain bik1, stronger effect = lower value 1.02 | locus YCL061C, strain MRC1, stronger effect = lower value 1.02 | locus YCL069W, strain vba3, stronger effect = lower value 1.04 | locus YCR088W, strain abp1, stronger effect = lower value 1.03 | locus YDL005C, strain med2, stronger effect = lower value 1.02 | locus YDL035C, strain GPR1, stronger effect = lower value 1.01 | locus YDL040C, strain nat1, stronger effect = lower value 1.03 | locus YDL074C, strain BRE1, stronger effect = lower value 1.01 | locus YDL101C, strain DUN1, stronger effect = lower value 1.01 | locus YDL134C, strain PPH21, stronger effect = lower value 1 | locus YDL185W, strain tfp1, stronger effect = lower value 1 | locus YDL192W, strain arf1, stronger effect = lower value 1.02 | locus YDR001C, strain nth1, stronger effect = lower value 1.01 | locus YDR069C, strain doa4, stronger effect = lower value 1 | locus YDR101C, strain arx1, stronger effect = lower value 1.02 | locus YDR137W, strain rgp1, stronger effect = lower value 1.03 | locus YDR150W, strain NUM1, stronger effect = lower value 1 | locus YDR159W, strain sac3, stronger effect = lower value 1.02 | locus YDR162C, strain NBP2, stronger effect = lower value 1.01 | locus YDR195W, strain ref2 1.01 | locus YDR297W, strain sur2, stronger effect = lower value 1.01 | locus YDR318W, strain mcm21, stronger effect = lower value 1.02 | locus YDR334W, strain swr1, stronger effect = lower value 1.04 | locus YDR335W, strain msn5, stronger effect = lower value 1.03 | locus YDR388W, stronger effect = lower value 1.02 | locus YDR392W, strain spt3, stronger effect = lower value 0.994 | locus YDR502C, strain sam2, stronger effect = lower value 1.02 | locus YEL003W, strain gim4, stronger effect = lower value 1.03 | locus YEL037C, strain rad23, stronger effect = lower value 1.03 | locus YEL061C, strain CIN8 (second series), stronger effect = lower value 1.02 | locus YEL061C, strain CIN8, stronger effect = lower value 1 | locus YER015W, strain faa2, stronger effect = lower value 1.03 | locus YER016W, strain bim1, stronger effect = lower value 1.02 | locus YER110C, stronger effect = lower value 1.03 | locus YER111C, strain swi4, stronger effect = lower value 1.01 | locus YER155C, strain BEM2 (second series), stronger effect = lower value 1.03 | locus YER155C, strain BEM2, stronger effect = lower value 0.999 | locus YER167W, strain BCK2, stronger effect = lower value 1 | locus YFR010W, strain ubp6, stronger effect = lower value 1.03 | locus YGL078C, strain dbp3, stronger effect = lower value 1.01 | locus YGL086W, strain mad1, stronger effect = lower value 1.01 | locus YGL167C, strain pmr1, stronger effect = lower value 1.04 | locus YGL173C, strain kem1, stronger effect = lower value 1.05 | locus YGL227W, strain vid30, stronger effect = lower value 1.05 | locus YGL240W, strain doc1, stronger effect = lower value 0.993 | locus YGL248W, strain PDE1, stronger effect = lower value 1.01 | locus YGL253W, strain hxk2, stronger effect = lower value 1.04 | locus YGR078C, strain PAC10, stronger effect = lower value 1.01 | locus YGR135W, strain pre9, stronger effect = lower value 1.02 | locus YGR252W, strain gcn5, stronger effect = lower value 0.994 | locus YHR013C, strain ard1, stronger effect = lower value 1.03 | locus YHR027C, strain rpn1, stronger effect = lower value 1.01 | locus YHR030C, strain SLT2, stronger effect = lower value 1.01 and 0.977 | locus YHR079C, strain IRE1 (second series), stronger effect = lower value 1.03 | locus YHR079C, strain IRE1, stronger effect = lower value 0.981 | locus YHR094C, strain hxt1, stronger effect = lower value 1.02 | locus YHR129C, strain ARP1, stronger effect = lower value 0.999 | locus YHR142W, strain chs7, stronger effect = lower value 1.06 | locus YHR200W, strain rpn10, stronger effect = lower value 1.02 | locus YIL066C, strain RNR3, stronger effect = lower value 1 | locus YIL073C, strain SPO22, stronger effect = lower value 1.05 | locus YIL125W, strain kgd1, stronger effect = lower value 1.01 | locus YIR030C, strain dcg1, stronger effect = lower value 1.02 | locus YJL092W, strain hpr5, stronger effect = lower value 1.03 | locus YJL095W, strain BCK1 (second series), stronger effect = lower value 1.02 | locus YJL095W, strain BCK1, stronger effect = lower value 1 and 0.971 | locus YJL115W, strain asf1, stronger effect = lower value 1.03 | locus YJL129C, strain trk1, stronger effect = lower value 1.05 | locus YJL134W, strain LCB3, stronger effect = lower value 1.01 | locus YJL154C, strain vps35, stronger effect = lower value 1.03 | locus YJL164C, strain tpk1, stronger effect = lower value 1.04 | locus YJL166W, strain qcr8, stronger effect = lower value 1.01 | locus YJL168C, strain set2, stronger effect = lower value 1.02 | locus YJL187C, strain SWE1 (second series), stronger effect = lower value 1 | locus YJR043C, strain POL32, stronger effect = lower value 1
